Source: the supplement of paper PMC6555819

Experiments:
Assay in all cases: PBM binding z-score (relative to random genomic background probes); higher = stronger binding; sequences stand for … in GC…GCGATTGACAGCGTAGAATGAAGG
[1] = system: FXR:RXRa (NR concentration 270 nM, RXRa partner concentration 90 nM)
Procedure, shortened: (§1)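 For binding z-scores, the reference was random background probes on custom Agilent 4×180K protein-binding microarrays. These arrays were incubated 1 h with ligand-free nuclear receptor dimers in PBS pH 7.4, 2% milk, 0.02% Triton X-100, 1 mM DTT, 0.2 mg/mL BSA and 0.4 mg/ml salmon testes DNA. Fluorescence was scanned after antibody detection of each partner (one per run) and regression-normalized.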

[2] = system: LXRa:RXRa (NR concentration 270 nM, RXRa partner concentration 90 nM)
Procedure, shortened: as §1

[3] = system: LXRa homodimer (NR concentration 270 nM)
Procedure, shortened: as §1

[4] = system: LXRb:RXRa (NR concentration 270 nM, RXRa partner concentration 90 nM)
Procedure, shortened: as §1

[5] = system: LXRb homodimer (NR concentration 270 nM)
Procedure, shortened: as §1

[6] = system: PPARa:RXRa (NR concentration 270 nM, RXRa partner concentration 90 nM)
Procedure, shortened: as §1

[7] = system: PPARg:RXRa (NR concentration 180 nM, RXRa partner concentration 90 nM)
Procedure, shortened: as §1

[8] = system: PPARg:RXRa 270nM:90nM, anti-RXR (NR concentration 270 nM, RXRa partner concentration 90 nM)
Procedure, shortened: as §1

[9] = system: PPARg:RXRa 30nM:10nM, anti-RXR (NR concentration 30 nM, RXRa partner concentration 10 nM)
Procedure, shortened: as §1

[10] = system: PPARg:RXRa 90nM:30nM, anti-RXR (NR concentration 90 nM, RXRa partner concentration 30 nM)
Procedure, shortened: as §1

Sequence	PBM binding z-score [1]	PBM binding z-score [2]	PBM binding z-score [3]	PBM binding z-score [4]	PBM binding z-score [5]	PBM binding z-score [6]	PBM binding z-score [7]	PBM binding z-score [8]	PBM binding z-score [9]	PBM binding z-score [10]
TGATTGAGGTTATAAGATCAGGGAACGTTGCAAA	1.58	1.48	-0.174	1.21	-0.195	2.46	0.965	1.78	0.689	1.56
GCAACGAGGGCAAAGTTGATAGCATCTGTCGACG	1.14	1.01	-0.469	0.805	-0.643	3.7	5.92	6.03	4.83	6.51
CCTCGGAGGACATAAGGTCAGAGCTGTCCGCTTT	2.39	2.6	0.959	1.75	-0.328	2.45	0.338	0.85	-0.243	0.319
TTACCAAGGTGAAAGGTCGTTCATGCACGCCTTG	3.83	3.72	0.593	3.18	-0.344	5.32	8.83	8.22	8.68	8.9
CGTCCAAGGTCAAGGTCAGTCAAAGAGACTCGAA	7.71	5.91	1.64	4.85	1.09	5.93	6.39	5.98	2.6	4.69
ACTCGGAGGACAAGGGTCAGAGCTACGCCAGTGA	2	1.9	-0.11	1.6	-0.535	3.37	4.49	4.83	2.75	4.25
ATATGTAGGTTACAACCGGGTCATTCAGGCTATG	2.4	4.01	1.33	2.93	0.715	4.68	5.74	5.17	3.03	4.61
TAGCCTAGGTCAGATCGGGCCAGTTTACGCTATA	2.08	0.989	-0.49	0.503	-0.465	1.74	0.188	0.541	-0.568	-0.123
CCTACTGGGCCAAAGGTCATTGTTTCCAATGCTC	4.79	5.08	4.83	4.72	1.37	6.74	11.7	10.6	10.6	11.3
AGAATGTGGTTATACGTAGATCAGGGAAGAAAGT	0.107	0.271	0.177	0.318	-0.0614	0.259	0.647	0.356	0.568	0.428
ATCTCGAGGTAAAGATAGTTCAGTGAATGCAAAT	0.198	5.34	0.132	1.62	0.118	0.727	0.145	0.25	0.14	0.23
ATATGTAGGATACATCCGGGTCATTCAGGCTATG	1.21	1.31	0.653	1.61	0.399	2.9	2.14	1.77	0.797	1.28
TTACCAAGGTGAAGGTCGTTGGTCCCTCTGTAGA	1.16	1.1	-0.0893	1.2	-0.734	2.45	2.79	4.07	1.8	3.33
ATACCAAGGTGATCGTGAGGTCGTTAATACTAAC	1.59	1.12	0.651	1.37	-0.102	1.55	0.445	0.146	-0.147	0.0284
GCGACTGGGGCAGCAGCAGGTTACCATAACTTAA	-0.536	-0.657	-0.621	-0.287	-1.12	0.405	0.4	-0.0757	-0.451	-0.719
TCTTGTAGATCAACAGGAAGTTAAGAAAGATCGA	0.112	0.0523	-0.395	-0.15	-0.422	0.364	0.0673	1.13	2.73	1.58
TCGAGTAGGTTACCAATAGGGCATTCAGCTTTCT	0.215	2.16	-0.0808	0.671	-1.16	1.36	0.697	1.32	1.08	1.1
TCTTGTAGATCAATAGAGGTTAAAAAAGTGCGCT	0.88	4.42	1.13	2.5	0.00759	2.06	0.202	1.65	2.75	2.06
ATCTCTAGGTAAGACTCAATTCAGTGAAGAACGC	0.446	0.482	0.559	0.00858	0.847	0.0535	0.199	0.208	0.402	0.378
CCAGACAGGTGAAATGTAACTCAGTCTGGTACGC	0.0255	-0.0223	-0.367	0.217	0.0964	0.949	1.12	1.5	0.324	1.07
CGAACTAGGTCAAGGACGGTGAATCTCCGCACGC	3.32	2.02	0.122	1.29	-0.582	4.44	6.87	6.24	3.95	5.89
TCATATAGGCAAAAGGTGAAAGTCGGTGTGGTAA	1.44	1.54	-0.253	1.6	-0.167	4.76	7.39	6.76	6.88	8.15
CGAACGAGGGCATGAGTTGAGAGCAAATGCCGAT	0.636	0.355	-0.664	0.203	-1	1.65	1.42	1.4	0.0136	0.958
ACTTACGGGACAACGAGGTTATAGCACGCGTATA	0.442	0.645	0.447	0.958	0.473	1.08	1.01	0.442	0.295	0.32
